The record followed here is PubChem BioAssay (NCATS).

Experiment [1] has as its target Lysosomal acid glucosylceramidase (Homo sapiens) (UniProt P04062). The experiment is described as follows: Glucocerebrosidase-p2 (AID 348; in the data active = potency below about 10 µM; also: potency is read from the fitted curve at half-maximal effect). The note with it: purified GBA, blue fluorogenic substrate, 40 min. An outline of the steps: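 Normal human glucocerebrosidase (0.2 nM) with blue fluorogenic substrate (80 uM final) in citrate/phosphate pH 5.9 with 10mM sodium taurocholate, 0.01% tween-20; 40 min RT, NaOH/glycine stop; fluorescence Ex 365/Em 440; AC50 from a titration from 0.6 nM upwards.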

Experiment [2] in a line: AP1 Signaling Pathway (AID 357). Also: % is scaled to controls: 0 for no effect and ±100 for the full control effect. The note with it: ME-180 AP-1-bla reporter, EGF-induced, beta-lactamase ratio, 5 h; at 7.69 µM (top of the series) unless noted. Summed up: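 Read-out was the 460nm/530nm emission ratio (excitation 405nm) after CCF4 loading for 2.5 hours at room temperature. Cells carried an AP-1-driven beta-lactamase reporter, were stimulated with EC50 EGF plus compound for 5 hours, and AC50 values came from titrations.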

The target in experiment [3] is Cytochrome P450 1A2 (Homo sapiens) (UniProt P05177). Description: p450-cyp1a2 (AID 410; calls by dose curve; also: potency is read from the fitted curve at half-maximal effect). The note with it: recombinant CYP1A2, luciferin-ME demethylation, luminescence; series mostly up to 11.4 µM. An outline of the steps: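 O-Demethylation of luciferin 6' methyl ether by human CYP1A2 is monitored as luciferase luminescence. Substrate sits at Km (100uM); enzyme is 20nM. Values are scaled to 57 uM furafylline as maximal inhibition.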

The nature of experiment [4]: NFAT Signaling Pathway (AID 444).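 Also: carbachol stimulus at about its EC50 of 1 µM final; % is scaled to controls: 0 for no effect and ±100 for the full control effect.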 The note with it: Jurkat NFAT-bla M1, carbachol, beta-lactamase ratio, 5 h; at 7.69 µM (top of the series) unless noted. An outline of the steps:
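Jurkat cells carrying an NFAT-driven β-lactamase reporter and co-transfected muscarinic M1 receptor were treated with compound plus carbachol (1 uM final, an EC50 level) for 5 h at 37 °C. CCF4 loading followed for 1 h at RT; 460/530 nm ratio gave %activity.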

A short description of experiment [5]: Stat Signaling Pathway (AID 446).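 Also: ME-180 cervical cancer cells given 40 pM IL-6 alongside compound; SIE-controlled beta-lactamase reporter measured as 460/530 nm FRET emission ratio; % is scaled to controls: 0 for no effect and ±100 for the full control effect.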 The note with it: ME-180 SIE beta-lactamase reporter, IL-6 stimulated, 5 h; at 7.69 µM (top of the series) unless noted. Summed up:
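FRET read-out (405 nm excitation, 460/530 nm emission) of a beta-lactamase reporter under a STAT-inducible element in ME-180 cervical carcinoma cells. Cells with compound receive 40 pM IL-6 for 5 h. Values are normalised to AC90 stimulation and AC90 JAK-inhibitor controls.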

Experiment [6] deals with Glucocorticoid receptor (Homo sapiens) (UniProt P04150). The experiment is described as follows: GR-GFP Redistribution (AID 450;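 active = compounds whose dose series gives a full or clear partial fitted curve of increased nuclear translocation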; also: potency is read from the fitted curve at half-maximal effect). The note with it: U2OS GR-GFP nuclear translocation, laser cytometry, 2 h.
Experiment [7] shares this target. Description: GR-EFC Redistribution (AID 451; calls by dose curve; also: potency is read from the fitted curve at half-maximal effect). The note with it: CHO-K1 GR-EFC translocation, beta-gal luminescence, 2 h. An outline of the steps:
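CHO-K1 cells stably expressing nuclear-localized β-gal enzyme acceptor and GR fused C-terminally to the enzyme donor fragment; ligand-driven nuclear translocation restores β-gal by complementation. Compounds titrated up to 46 uM final, 2 h at 37 °C; luminescence read.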

Experiment [8] has as its target Cytochrome P450 2C9 (Homo sapiens) (UniProt P11712). The experiment is described as follows: qHTS Assay for Inhibitors and Substrates of Cytochrome P450 2C9 (AID 883; active = well fitted curve in the direction sought with a large enough effect; an effect the other way counts as inactive or inconclusive; also: nearly all actives have a fitted effect of over 60% in size; also: potency is read from the fitted curve at half-maximal effect). The note with it: recombinant CYP2C9, luciferin-H luminescence, 60 min; series mostly up to 11.4 µM. Summed up:
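CYP2C9 deoxyluciferin hydroxylation, 37C, 60 min with NADPH regeneration; 10nM enzyme, 100uM Luciferin-H (KM). Glo detection reagent stopped reaction; luminescence normalized to sulphaphenazole (57uM) full inhibition.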
For orientation: Quantitative high-throughput screening tests each substance at several concentrations.

The target in experiment [9] is Cytochrome P450 3A4 (Homo sapiens) (UniProt P08684). Description: qHTS Assay for Inhibitors and Substrates of Cytochrome P450 3A4 (AID 884; active = well fitted curve in the direction sought with a large enough effect; an effect the other way counts as inactive or inconclusive; also: potency is read from the fitted curve at half-maximal effect; nearly all actives have a fitted effect of over 50% in size). The note with it: recombinant CYP3A4, Luciferin-PPXE luminescence; series mostly up to 57.1 µM. An outline of the steps:
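Luminescent readout of luciferin produced by CYP3A4 (20 nM) dealkylation of Luciferin-PPXE, 25 uM (its KM). NADPH-driven reaction ran 60 min at RT after 10 min compound preincubation; data scaled to 57 uM ketoconazole as 100% inhibition.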

Experiment [10] shares this target. The experiment is described as follows: qHTS Assay for Activators of Cytochrome P450 3A4 (AID 885; active = well fitted curve in the direction sought with a large enough effect; an effect the other way counts as inactive or inconclusive; also: nearly all actives have a fitted effect of over 65% in size). The note with it: recombinant CYP3A4, Luciferin-PPXE luminescence, 60 min; series mostly up to 11.4 µM. An outline of the steps:
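Luminescent readout of luciferin formed from 25 uM Luciferin-PPXE (KM level) by 20 nM CYP3A4 in 200 mM KPO4, with 60 min NADPH-driven reaction at room temperature after 10 min compound exposure. Ketoconazole (57 uM) defined 100% inhibition.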

Experiment [11] concerns the target 3',5'-cyclic-AMP phosphodiesterase 4B (Homo sapiens) (UniProt Q07343). The experiment is described as follows: qHTS Assay for Inhibitors of PDE-IV (AID 607; active = well fitted activation curve with a large enough effect in the main read-out, with a control signal flat, not every such curve was filed as active; also: % of control where 0% means no effect). The note with it: HEK293 ACTOne CNG channel cells, membrane potential fluorescence; series mostly up to 22.9 µM. An outline of the steps: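 Cell-based read-out of cAMP via a modified cyclic nucleotide-gated channel and membrane potential dye (535/590 nm) in HEK293 cells expressing PDE4 endogenously. Compounds tested up to 22.9 uM final; 100 uM RO 20-1724 reference.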

The target of experiment [12] is Mitogen-activated protein kinase 10 (Mus musculus) (UniProt Q61831). Description: JNK3 AlphaScreen Assay (AID 530).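 Also: kinase came from lysate of stimulated human HepG2 cells; signal reports phosphorylation of biotinylated GST-cJun 1-79 at Ser73 with 10 µM ATP; % is scaled to controls: 0 for no effect and ±100 for the full control effect.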 The note with it: JNK3 lysate, c-Jun phosphorylation; series mostly up to 11.4 µM. An outline of the steps:
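Phosphorylation of biotinylated GST-cJun(1-79) at Ser73 is measured by AlphaScreen proximity luminescence. Enzyme is JNK3 in HepG2 lysates activated with interleukin-1beta and tumor necrosis factor alpha; ATP is 10 uM final.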

The nature of experiment [13]: qHTS Assay for Identification of Small Molecule Agonists for Hypoxia Response Element Signaling Pathway (AID 914; active = well fitted activation curve with a large enough effect in the signal ratio, with a control signal flat, not every such curve was filed as active; the % refers to the signal ratio; also: % of control where 0% means no effect). The note with it: ME-180 (cervical carcinoma) HRE-bla reporter, beta-lactamase ratio, CoCl2, 17 h; activation: active compounds read high. An outline of the steps:
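Read-out: CCF4 FRET ratio of 460nm to 530nm emission (excitation 405nm) after 2.5 hours at room temperature, taken from HRE-bla ME-180 cells that had been exposed to compound and EC50 CoCl2 for 17 hours.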

In experiment [14] the target is Cytochrome P450 2D6 (Homo sapiens) (UniProt P10635). Description: qHTS Assay for Inhibitors and Substrates of Cytochrome P450 2D6 (AID 891; active = well fitted curve in the direction sought with a large enough effect; an effect the other way counts as inactive or inconclusive;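 also: luciferin methyl ether substrate demethylated by CYP2D6 with NADPH regeneration; % is scaled to controls: 0 for no effect and ±100 for the full control effect; nearly all actives have a fitted effect of over 60% in size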). The note with it: recombinant CYP2D6, luciferin-ME EGE luminescence; series mostly up to 11.4 µM. Summed up: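 Luminescent read-out of luciferin formed by 5 nM human CYP2D6 demethylating 30 uM Luciferin-ME EGE (Km level) over 60 min at room temperature after NADPH regeneration addition. Data normalized to full inhibition by 1.43 uM quinidine.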

Experiment [15] concerns the target Cytochrome P450 2C19 (Homo sapiens) (UniProt P33261). The experiment is described as follows: qHTS Assay for Inhibitors and Substrates of Cytochrome P450 2C19 (AID 899; active = well fitted curve in the direction sought with a large enough effect; an effect the other way counts as inactive or inconclusive; also: nearly all actives have a fitted effect of over 60% in size; also: potency is read from the fitted curve at half-maximal effect). The note with it: recombinant CYP2C19, luciferin-H EGE luminescence; series mostly up to 11.4 µM. An outline of the steps:
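In 50mM KPO4, the reaction held 5nM enzyme and KM-level (10uM) Luciferin-H EGE; it ran 60 min at 37C after NADPH regeneration and a 10 min compound preincubation. Luminescence values were scaled to 57uM ketoconazole as complete inhibition.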

Values without a mark were called inactive. Records with an inconclusive call do not appear. Activity calls are given as the source filed them. Unless noted, calls follow the shape of the dose curve; as a rule, active = well fitted curve in either direction with a large enough effect (not every such curve was filed as active); inconclusive = small, poorly fitted or top-dose-only effect, or another doubt; inactive = flat fitted curve, though single readings scatter.

Chain of 3',5'-cyclic-AMP phosphodiesterase 4B (Homo sapiens) (Q07343 whole entry, looked up): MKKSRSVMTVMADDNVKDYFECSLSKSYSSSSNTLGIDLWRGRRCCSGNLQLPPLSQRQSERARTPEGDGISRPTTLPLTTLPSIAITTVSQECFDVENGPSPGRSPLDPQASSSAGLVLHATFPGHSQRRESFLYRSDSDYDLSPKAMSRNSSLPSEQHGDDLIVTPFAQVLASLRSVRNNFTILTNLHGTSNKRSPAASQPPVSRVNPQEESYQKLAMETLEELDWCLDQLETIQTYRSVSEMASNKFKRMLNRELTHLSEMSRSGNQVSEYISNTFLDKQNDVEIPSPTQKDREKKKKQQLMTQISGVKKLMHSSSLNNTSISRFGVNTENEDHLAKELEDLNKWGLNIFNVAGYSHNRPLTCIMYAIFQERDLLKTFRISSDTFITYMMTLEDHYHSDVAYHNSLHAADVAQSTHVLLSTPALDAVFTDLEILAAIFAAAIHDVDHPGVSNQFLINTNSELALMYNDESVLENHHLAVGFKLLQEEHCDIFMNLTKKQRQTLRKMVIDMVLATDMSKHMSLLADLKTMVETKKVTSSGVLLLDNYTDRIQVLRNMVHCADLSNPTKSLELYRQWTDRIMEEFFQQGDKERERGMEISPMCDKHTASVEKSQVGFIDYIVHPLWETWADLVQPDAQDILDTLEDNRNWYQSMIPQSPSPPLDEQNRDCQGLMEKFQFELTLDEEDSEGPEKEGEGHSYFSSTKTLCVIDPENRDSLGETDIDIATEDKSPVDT
Chain of Lysosomal acid glucosylceramidase (Homo sapiens) (P04062 whole entry, looked up): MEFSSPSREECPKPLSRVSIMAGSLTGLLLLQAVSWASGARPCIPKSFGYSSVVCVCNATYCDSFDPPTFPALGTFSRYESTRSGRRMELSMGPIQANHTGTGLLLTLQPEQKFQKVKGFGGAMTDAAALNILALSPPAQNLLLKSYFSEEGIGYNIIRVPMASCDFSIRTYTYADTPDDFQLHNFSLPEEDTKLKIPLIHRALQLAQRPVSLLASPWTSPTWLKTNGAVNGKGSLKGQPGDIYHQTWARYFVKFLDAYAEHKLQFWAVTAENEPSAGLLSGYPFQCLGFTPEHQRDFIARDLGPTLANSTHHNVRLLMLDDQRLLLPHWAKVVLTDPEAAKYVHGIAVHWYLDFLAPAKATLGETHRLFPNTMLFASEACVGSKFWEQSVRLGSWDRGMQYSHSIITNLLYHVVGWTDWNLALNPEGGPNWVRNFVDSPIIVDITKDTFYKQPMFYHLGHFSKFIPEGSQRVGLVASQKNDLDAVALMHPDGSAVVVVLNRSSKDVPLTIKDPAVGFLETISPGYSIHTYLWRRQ
Chain of Cytochrome P450 1A2 (Homo sapiens) (P05177 whole entry, looked up): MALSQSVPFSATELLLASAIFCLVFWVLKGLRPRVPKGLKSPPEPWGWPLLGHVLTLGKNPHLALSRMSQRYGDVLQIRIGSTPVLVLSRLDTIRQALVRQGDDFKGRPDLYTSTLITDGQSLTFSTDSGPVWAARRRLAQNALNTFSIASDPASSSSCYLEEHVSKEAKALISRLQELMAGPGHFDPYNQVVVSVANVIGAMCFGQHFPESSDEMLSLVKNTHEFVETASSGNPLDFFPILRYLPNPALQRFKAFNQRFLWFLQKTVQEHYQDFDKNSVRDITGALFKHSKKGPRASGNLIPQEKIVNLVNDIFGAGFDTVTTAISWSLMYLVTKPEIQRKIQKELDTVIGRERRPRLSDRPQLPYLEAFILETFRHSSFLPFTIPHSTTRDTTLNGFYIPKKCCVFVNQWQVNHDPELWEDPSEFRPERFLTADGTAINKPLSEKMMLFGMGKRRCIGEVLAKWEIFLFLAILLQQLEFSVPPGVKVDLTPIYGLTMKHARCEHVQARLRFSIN
Chain of Glucocorticoid receptor (Homo sapiens) (P04150 whole entry, looked up): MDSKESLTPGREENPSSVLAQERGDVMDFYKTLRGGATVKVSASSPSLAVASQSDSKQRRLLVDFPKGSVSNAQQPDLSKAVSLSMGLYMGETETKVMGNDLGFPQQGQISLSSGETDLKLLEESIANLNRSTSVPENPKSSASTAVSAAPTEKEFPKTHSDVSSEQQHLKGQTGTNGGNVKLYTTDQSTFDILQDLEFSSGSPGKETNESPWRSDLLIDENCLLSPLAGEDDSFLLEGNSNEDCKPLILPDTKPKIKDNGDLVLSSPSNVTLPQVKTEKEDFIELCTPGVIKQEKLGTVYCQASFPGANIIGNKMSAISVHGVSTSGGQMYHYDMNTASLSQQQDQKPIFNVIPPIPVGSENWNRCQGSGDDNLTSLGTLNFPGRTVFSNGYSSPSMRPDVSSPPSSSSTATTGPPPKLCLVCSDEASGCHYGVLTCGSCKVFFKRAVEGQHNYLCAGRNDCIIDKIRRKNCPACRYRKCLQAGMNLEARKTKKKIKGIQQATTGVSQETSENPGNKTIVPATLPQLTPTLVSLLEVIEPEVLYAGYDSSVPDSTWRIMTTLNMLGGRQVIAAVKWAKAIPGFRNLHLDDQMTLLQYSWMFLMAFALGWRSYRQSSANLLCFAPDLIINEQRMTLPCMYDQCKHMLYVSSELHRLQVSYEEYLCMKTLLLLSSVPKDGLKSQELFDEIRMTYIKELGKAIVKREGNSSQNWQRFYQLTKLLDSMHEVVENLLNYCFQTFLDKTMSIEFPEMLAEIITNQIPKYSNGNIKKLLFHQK
Chain of Cytochrome P450 3A4 (Homo sapiens) (P08684 whole entry, looked up): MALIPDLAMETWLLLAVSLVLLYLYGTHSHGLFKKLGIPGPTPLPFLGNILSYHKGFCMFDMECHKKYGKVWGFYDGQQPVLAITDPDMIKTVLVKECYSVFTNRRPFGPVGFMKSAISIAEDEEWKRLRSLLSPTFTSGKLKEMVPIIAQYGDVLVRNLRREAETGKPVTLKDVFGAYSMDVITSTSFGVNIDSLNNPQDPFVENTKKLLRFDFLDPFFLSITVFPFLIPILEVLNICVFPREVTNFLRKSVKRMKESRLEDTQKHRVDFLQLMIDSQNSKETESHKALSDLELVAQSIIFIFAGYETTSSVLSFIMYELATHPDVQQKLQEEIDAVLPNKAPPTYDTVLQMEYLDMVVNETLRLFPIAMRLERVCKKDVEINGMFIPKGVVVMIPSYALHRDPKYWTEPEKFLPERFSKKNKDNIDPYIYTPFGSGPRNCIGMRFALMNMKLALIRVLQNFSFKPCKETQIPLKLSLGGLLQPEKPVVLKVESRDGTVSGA
Chain of Cytochrome P450 2C19 (Homo sapiens) (P33261 whole entry, looked up): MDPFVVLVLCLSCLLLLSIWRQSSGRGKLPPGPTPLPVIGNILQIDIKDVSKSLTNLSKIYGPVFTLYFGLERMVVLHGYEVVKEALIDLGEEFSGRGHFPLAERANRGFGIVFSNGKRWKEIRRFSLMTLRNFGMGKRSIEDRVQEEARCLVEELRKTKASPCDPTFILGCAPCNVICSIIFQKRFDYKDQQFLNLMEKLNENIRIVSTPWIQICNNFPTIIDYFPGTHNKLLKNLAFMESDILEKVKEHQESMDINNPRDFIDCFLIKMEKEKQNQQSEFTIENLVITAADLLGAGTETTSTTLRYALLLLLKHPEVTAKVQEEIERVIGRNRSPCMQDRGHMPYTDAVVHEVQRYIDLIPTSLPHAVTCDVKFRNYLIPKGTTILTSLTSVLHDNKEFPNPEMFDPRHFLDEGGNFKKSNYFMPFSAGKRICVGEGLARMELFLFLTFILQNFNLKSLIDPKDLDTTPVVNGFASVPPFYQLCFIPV
Chain of Cytochrome P450 2C9 (Homo sapiens) (P11712 whole entry, looked up): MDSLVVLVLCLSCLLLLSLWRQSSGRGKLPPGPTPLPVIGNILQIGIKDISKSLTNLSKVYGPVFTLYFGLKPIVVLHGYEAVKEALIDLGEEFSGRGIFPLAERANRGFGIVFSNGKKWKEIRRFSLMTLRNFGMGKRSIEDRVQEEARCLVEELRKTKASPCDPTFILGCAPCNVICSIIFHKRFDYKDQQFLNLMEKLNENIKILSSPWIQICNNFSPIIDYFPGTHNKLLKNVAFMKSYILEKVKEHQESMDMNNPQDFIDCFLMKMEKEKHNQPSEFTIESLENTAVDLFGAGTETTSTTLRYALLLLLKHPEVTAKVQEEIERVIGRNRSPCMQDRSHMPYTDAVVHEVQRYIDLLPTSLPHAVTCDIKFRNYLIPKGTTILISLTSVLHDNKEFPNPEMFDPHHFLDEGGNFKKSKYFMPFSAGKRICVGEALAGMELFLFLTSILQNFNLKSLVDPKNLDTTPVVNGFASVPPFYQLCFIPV
Chain of Cytochrome P450 2D6 (Homo sapiens) (P10635 whole entry, looked up): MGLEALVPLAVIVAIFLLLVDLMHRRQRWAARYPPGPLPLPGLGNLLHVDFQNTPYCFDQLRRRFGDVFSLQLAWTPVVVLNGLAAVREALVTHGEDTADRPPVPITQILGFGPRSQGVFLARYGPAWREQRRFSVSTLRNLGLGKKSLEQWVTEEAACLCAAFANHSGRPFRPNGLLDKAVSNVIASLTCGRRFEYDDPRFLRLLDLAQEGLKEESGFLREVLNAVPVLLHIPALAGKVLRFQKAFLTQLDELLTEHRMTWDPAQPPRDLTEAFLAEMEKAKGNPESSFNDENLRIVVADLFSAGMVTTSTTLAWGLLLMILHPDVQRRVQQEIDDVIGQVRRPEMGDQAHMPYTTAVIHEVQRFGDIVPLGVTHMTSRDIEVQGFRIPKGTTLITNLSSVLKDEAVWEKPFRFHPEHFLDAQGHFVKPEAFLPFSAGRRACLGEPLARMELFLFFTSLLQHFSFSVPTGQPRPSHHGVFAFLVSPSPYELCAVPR

For the molecule `O=c1c(CCc2ccccc2)nc2cnc(Oc3cccc(Cl)c3)nc2n1C[C@H]1CCCO1`, the Potency in experiment [1] is above 11.4 µM; in experiment [3] it was 3.98 µM (active); in experiment [6], above 9.22 µM; in experiment [7], above 46 µM; in [8], 6.31 µM (active); in experiment [9] it was 0.501 µM (active). Besides, the activity change, negative = inhibition was -27.5% in experiment [2] and -15.5% in experiment [4]. Also, the activity, negative = inhibition in [5] was -17.7%. The Potency entry in experiment [10] was “inactive”.

Consider `O=C(O)c1cccc(CN2CCCCC2)c1`, for which the Potency in [1] was above 11.4 µM; in experiment [6], above 46 µM; in experiment [7], above 9.22 µM. In addition, the activity change, negative = inhibition is 9.32% in experiment [2] and -15.5% in [4]. The Potency result in [3], in experiment [11] and in experiment [8] was “inactive” each time. Moreover, in experiment [5], the activity, negative = inhibition was 3.88%.

In the case of `O=C(O)c1ccc(CNCc2ccccc2)cc1`, the Potency in [1] was above 11.4 µM; in [6], above 46 µM. For the same molecule, the results for the activity change, negative = inhibition in [2] and in experiment [4] were -3.63% and -2.06%, respectively. The Potency entry in experiment [3], in [12] and in [11] was “inactive” each time. In addition, in experiment [5], the activity, negative = inhibition was 15.5%. The activation in experiment [13] is 4.76%.

In the case of `O=S(=O)(O)c1ccc(N=Nc2ccccc2)cc1`, the Potency in [1] was above 11.4 µM; in [6], above 46 µM. Moreover, the activity change, negative = inhibition in experiment [2] was -9.23%; in [4] it was 7.04%. Also, the Potency entry in experiment [3], in experiment [12], in [11] and in [14] was “inactive” in each case. The activity, negative = inhibition in experiment [5] is 0.896%.

For `CSc1nnnc2ccccc12`, the Potency is above 11.4 µM in experiment [1], 3.16 µM (active) in [3] and above 46 µM in [6]. Also, the activity change, negative = inhibition is -4.35% in [2] and 3.54% in [4]. Also, in experiment [5], the activity, negative = inhibition is 0.181%. For the same molecule, the Potency entry in [12], in [11] and in experiment [15] was “inactive” in each case.

Regarding `CN(CCc1ccccn1)c1ccc2c(c1)C(=O)c1ccccc1-2`, the Potency in experiment [1] is above 2.29 µM; in experiment [3], 0.158 µM (active); in experiment [6] it was above 46 µM; in [7], above 9.22 µM; in [9], 3.16 µM (active); in [15], 2.51 µM (active). In addition, the activity change, negative = inhibition is 7.03% in [2] and 0.0317% in experiment [4]. The activity, negative = inhibition in [5] is -7.39%. Besides, the Potency result in [11] and in experiment [10] was “inactive” in each case.

For `O=C1O[C@@H]([C@H](O)[C@H](O)[C@H](O)CO)[C@@H](O)[C@@H]1O`, the values for the Potency in [1] and in experiment [6] were above 11.4 µM and above 46 µM, respectively. Also, the results for the activity change, negative = inhibition in [2] and in [4] were 21.3% and 6.28%, respectively. Besides, the Potency result in [3], in [12], in [11] and in [15] was “inactive” each time. The activity, negative = inhibition in experiment [5] is -13.5%.

As to `Cn1c(=O)c2[nH]c(CSCc3ccccc3)nc2n(C)c1=O`, the Potency was above 11.4 µM in [1], above 46 µM in [6] and above 9.22 µM in experiment [7]. In addition, the results for the activity change, negative = inhibition in experiment [2], in experiment [3] and in experiment [4] were 12.7%, -15.4% [at 2.29 µM] and 8.43%, respectively. In addition, in experiment [5], the activity, negative = inhibition is 4.21%. Further, the Potency entry in experiment [11] and in experiment [15] was “inactive” throughout.
